In ChEMBL document CHEMBL3988442, “University of Dundee, Small-Polar-MMV Screening Library” (2021):
The campaign covered roughly 48,000 compounds. About 13,000 (27%) showed an effect of 50% or more. The list shows a part of the results.

test system: Wolbachia pipientis; experiment: Anti-Wolbachia Cell-Based Screen; format: functional; parameters: scale not given: in the data most compounds retested in dose-response had high values; conditions: 5 µM

Row | Compound | Percent Effect [%]
1 | COCCNC(=O)C[C@@H]1COC[C@H]2CN(Cc3cccnc3)C[C@@H]12 | 116.3
2 | O=C1N(Cc2ccccn2)C[C@H]2CN(C3CCOCC3)CCN12 | 0.5644
3 | O=C(O)C(F)(F)F.O=C([C@@H]1C[C@@H]2CCN(Cc3ccccn3)C[C@H]2O1)N1CCCO1 | -15.19
4 | COCCN1C[C@@H]2[C@@H](OC)CCN(Cc3cccc(C)n3)[C@@H]2C1.O=C(O)C(F)(F)F.O=C(O)C(F)(F)F.O=C(O)C(F)(F)F | 0.3153
5 | Cc1ccc2c(c1)C(NC1CC1)CC21CCNCC1.Cl (stereo not given) | 121
6 | Cc1cccc(-c2ncc(CNC(C)Cc3ccncc3)cn2)c1 (stereo not given) | -2.738
7 | CC(C)N1C(=O)C2(CCN(C)CC2)c2cc(F)ccc21.Cl | -32.23
8 | CC(=O)N1CCN([C@@H]2CN(C(=O)Cc3ccccc3C)C[C@H]2O)CC1 | 157.7
9 | CN1CCN(c2ncccn2)CC12CCC(=O)N(CC1CC1)CC2 (stereo not given) | -4.361
10 | CCn1ccnc1CN1CCCN(C(=O)Cc2ccc(C)cc2)CC1 | 110.8
11 | CCN1C[C@@H]2CN(c3cc(OC)ncn3)CCC[C@]2(C(=O)O)C1.O=C(O)C(F)(F)F | -1.589
12 | Cc1ccc(OCC(=O)N2CCN[C@H]3CS(=O)(=O)C[C@H]32)cn1 | -8.198
13 | Cc1noc(C)c1CN1CCOCC12CCN(c1nccs1)CC2.O=C(O)C(F)(F)F | 98.18
14 | Cc1cccc(CN2C[C@H](OCc3ccccn3)[C@H]3COC[C@H]32)n1.O=C(O)C(F)(F)F.O=C(O)C(F)(F)F | 114.7
15 | COc1ccc2c(c1)C1(CCNCC1)CC2NC1CC1.Cl.Cl (stereo not given) | 123.6
16 | Cc1ccnc(CC(C)N(C)Cc2ccc3c(c2)OCCO3)c1 (stereo not given) | 2.178
17 | Cc1ccc(CN2CCO[C@@H]3[C@@H](OCc4cccnc4)CC[C@@H]32)o1 | 103.6
18 | Cc1cccc(CN2C[C@@H]3CCCO[C@@H]3[C@H](NS(C)(=O)=O)C2)n1 | 6.966
19 | O=C(CCc1cscn1)N1CCC(C(=O)O)(c2ccccc2)CC1 | -1.592
20 | Cc1cccc(-c2ncc(CNC(C)Cc3ncccc3C)cn2)c1 (stereo not given) | -7.429
21 | O=C(c1[nH]c2ccc(Cl)cc2c1Cl)N1CCC2(CC1)OCCO2 | -4.336
22 | Cc1ccc2c(n1)N(C)CCN(Cc1cnn(C)c1)C2 | 75.85
23 | CCN1C(=O)C2(CCCCC2)NC12CCSCC2 | -2.409
24 | NCC1(c2cccc(C(F)(F)F)c2)CCC1 | 15.34
25 | CC(c1ccccc1F)N1CCN(C(=O)Cc2ccncc2)CC1 (stereo not given) | -4.813

Row | Compound | Percent Effect [%]
26 | c1ccc(O[C@H]2CC[C@H]3[C@H]2OCCN3Cc2nccs2)nc1 | -6.34
27 | COCCN1CCCC12CCN(c1ncccn1)CC2.O=C(O)C(F)(F)F | -7.716
28 | CCO[C@H]1CN(CC2CC2)[C@@H]2CCCO[C@H]12.O=C(O)C(F)(F)F | 109.7
29 | COCCN1CC[C@]2(CN(Cc3ccccn3)C[C@H]2C)C1=O.O=C(O)C(F)(F)F.O=C(O)C(F)(F)F | -7.652
30 | c1ccc(O[C@@H]2CC[C@H]3[C@H]2OCCN3Cc2ccsc2)nc1 | -6.73
31 | O=C1CO[C@H]2CN(Cc3cccnc3)C[C@H]2N1 | 0.8904
32 | Cc1ccnc(NCCNC(=O)C2CC3(CCNCC3)CN2C)c1 (stereo not given) | 2.033
33 | Cc1ccc(S(=O)(=O)N2C[C@@H]3CCN[C@@H]3C2)cc1 | -12.06
34 | COc1ccc(CNC(C)Cn2cccn2)cc1F (stereo not given) | 80.61
35 | COc1ccc(-n2nnnc2C2(NCc3ccco3)CCCCC2)cc1 | 77.41
36 | CCN1CCCC12CCN(Cc1cccnc1OC)CC2.O=C(O)C(F)(F)F.O=C(O)C(F)(F)F | 9.255
37 | CO[C@@H]1CC[C@H]2[C@H]1OCCN2CC1CCOCC1.O=C(O)C(F)(F)F | 4.293
38 | Cl.O=C(N1CCOCC1)N1CCC2(CCNC2)C1 (stereo not given) | -12.19
39 | CN(C)CCN(C)C(=O)Cc1ccc2c(c1)OCCO2.O=C(O)CC(O)(CC(=O)O)C(=O)O | 107.5
40 | Cn1ccnc1CN1C[C@@H]2OCCN(c3ncccn3)[C@@H]2C1 | 7.273
41 | CC(C)c1cc(N2CCCC3(CCN(C)C3)C2)ncn1 (stereo not given) | 23.89
42 | CC(C)=CCN1CCN(C(=O)COc2ccccc2)[C@H]2CS(=O)(=O)C[C@H]21 | -38.59
43 | O=C(N[C@H]1COC[C@@H]1N1CCCC1)c1c[nH]nc1C1CCCCC1 | 3.503
44 | CC[C@H](C)[C@@H](CO)NC(C)Cc1ccccc1F (stereo not given in full) | 127.2
45 | O=C(c1ccccc1)N1CCOC2CNCC[C@H]21 (stereo not given in full) | 121.8
46 | CC(=O)N1CCC2(CCN(CC(C)C)C2)C1 (stereo not given) | -12.71
47 | CC(C)=CCN1C[C@H]2CC[C@@H]1CN(S(=O)(=O)c1cccnc1)C2 | -24.05
48 | Cc1noc(C)c1CN1CC[C@H]2[C@H]1CCN2CC1CCOCC1.O=C(O)C(F)(F)F.O=C(O)C(F)(F)F | 115.6
49 | CC(Cn1cccn1)NCc1csc(-c2cccs2)n1 (stereo not given) | 1.256
50 | CC(C)COC(=O)N1CCC2(CCNC2)C1.Cl (stereo not given) | -11.51

Row | Compound | Percent Effect [%]
51 | Cc1cccc(CN2CC[C@H]3OCC[C@@]3(C(=O)N3CCCO3)C2)n1.O=C(O)C(F)(F)F.O=C(O)C(F)(F)F | 104.8
52 | Cc1noc([C@@H]2C[C@H]3CN(Cc4cc(C)on4)C[C@H]3O2)n1.O=C(O)C(F)(F)F | 5.383
53 | O=C1NC[C@H]2CN(Cc3ccccn3)CCN12 | -1.346
54 | CC(C)c1ocnc1C(=O)N1CCC2(CC1)OCCO2 | -1.453
55 | Cc1ccccc1CC(=O)N1C[C@@H](O)[C@H](N2CCC(F)(F)CC2)C1 | 138.7
56 | Oc1cccc(CN2C[C@H]3CC[C@@H]2CN(Cc2cccnc2)C3)c1 | 8.491
57 | C[C@H]1CN2C[C@H](O)CC2CN1Cc1ccncc1 (stereo not given in full) | 120.2
58 | COc1cccc(CCNCc2c(C)nn(C)c2N(C)C)c1 | -6.952
59 | O=C(O)C(F)(F)F.c1cnc(N2C[C@H]3CCN(Cc4ccncc4)C[C@H]3C2)nc1 | 87.9
60 | Cc1cccc(Nc2ccc(C3CCCCN3)cn2)n1 (stereo not given) | 86.37
61 | Cc1cc(CC(=O)N2CCN(CC3CC3)[C@@H]3CS(=O)(=O)C[C@@H]32)ccc1F | 7.302
62 | N#CC1(c2ccccc2)CCN(C(=O)C2CCCN(C(N)=O)C2)CC1 (stereo not given) | 6.737
63 | CCc1ncc(CN2CCC3(CCCN(CC4CCC4)C3)C2)cn1 (stereo not given) | 67.34
64 | Fc1ccc(CN2CCO[C@H]3[C@H](Oc4ccccn4)CC[C@@H]32)cc1.O=C(O)C(F)(F)F.O=C(O)C(F)(F)F | -5.975
65 | O=C(O)C(F)(F)F.O=C1[C@H]2CN(Cc3ccccc3)C[C@H]2CN1c1cncnc1 | 5.118
66 | O=C(O)C(F)(F)F.O=C(O)C(F)(F)F.c1ccc(CN2C[C@H]3CCC[C@@]3(COCC3CC3)C2)nc1 | 8.685
67 | O=C(O)C(F)(F)F.O=C(O)C(F)(F)F.c1ccc(COC[C@H]2CC[C@H]3[C@H](CCN3Cc3cccs3)O2)nc1 | 0.5679
68 | Cc1c(C2SCC(=O)Nc3c2cnn3C(C)(C)C)cnn1C (stereo not given) | 122.6
69 | CC(C)=CCN1C[C@H]2CC[C@@H]1CN(C(=O)c1c[nH]c(=O)c(Cl)c1)C2 | -5.36
70 | CNCCc1nc2cc(Cl)ccc2[nH]1.Cl.Cl | 8.686
71 | CC(C)CN1CCC2(CC1)C(=O)Nc1ccc(C(=O)N(C)C)cc12.O=C(O)C(F)(F)F | -3.196
72 | Cc1ccc(CN2C[C@@H](OCc3ccccn3)[C@H]3COC[C@H]32)o1.O=C(O)C(F)(F)F.O=C(O)C(F)(F)F | 91.93
73 | Cc1nc(CC(=O)N2CCN(C(C)c3ccccc3F)CC2)cs1 (stereo not given) | -7.662
74 | O=C(C1CCCC1)N1CCC2(CC1)OCCO2 | -31.13
75 | O=C(N1CCCC1)N1C[C@@H]2CCNC[C@@H]21 | -24.15

Row | Compound | Percent Effect [%]
76 | Cc1cc(CN2C[C@@H]3CCCO[C@@H]3[C@H](N(C)C(C)C)C2)no1.O=C(O)C(F)(F)F.O=C(O)C(F)(F)F | -6.146
77 | Cc1cc(CN2C[C@@H]3COC[C@]3(COCC(=O)N(C)C)C2)no1 | 104.2
78 | CSC1(CNC(=O)NC(C)Cc2cccc(F)c2)CCOCC1 (stereo not given) | -4.564
79 | O=C(O)C(F)(F)F.O=C(O)C(F)(F)F.O=C(O)C(F)(F)F.c1ccc(CN2CC[C@@H]3[C@@H](CO[C@@H]3CNc3ncccn3)C2)nc1 | 94.77
80 | CCOc1ncccc1C(=O)N1CCN(C)C2(CCN(C)CC2)C1 | -9.489
81 | Oc1ccc(N2CCN(Cc3ccc(F)cc3Br)CC2)cc1 | 1.788
82 | O=C1Nc2ccccc2CC12CCCN2Cc1ccccn1 (stereo not given) | 100.2
83 | CN(C)C(=O)CN1CCCC2(CCN(c3ccc(C#N)cn3)C2)C1.O=C(O)C(F)(F)F (stereo not given) | -7.726
84 | CO[C@H]1CN(CC2CCOCC2)[C@@H]2CCCO[C@H]12.O=C(O)C(F)(F)F | 117.1
85 | O=C(NCC1CC1)[C@@H]1C[C@@H]2OCCN[C@@H]2C1.O=C(O)C(F)(F)F | 8.68
86 | COCCN1C[C@@H](C)[C@@]2(COCCN(C(=O)c3ccno3)C2)C1.O=C(O)C(F)(F)F | 2.349
87 | CC(Cn1ccnc1)NCc1ccc2nonc2c1 (stereo not given) | -7.482
88 | CN1CCCC(c2n[nH]c3ncccc23)C1 (stereo not given) | -5.321
89 | Cn1cc(CN2C[C@H]3CCC[C@@]3(COc3cccnc3)C2)cn1 | 95.98
90 | CNC(=O)[C@H]1C[C@@H]2CN(Cc3cccnc3OC)C[C@@H]2N1C(C)=O.O=C(O)C(F)(F)F.O=C(O)C(F)(F)F | 92.23
91 | O=C(O)C(F)(F)F.O=C1[C@@H]2CN(Cc3ccccn3)C[C@H]2CCN1c1cncnc1 | 16.77
92 | Cc1cccc2cc(CN3CCCN4CCC[C@H]4C3)c(=O)[nH]c12 | -11.16
93 | Cl.O=C(Nc1ccccc1)C1=NOC2(CCNCC2)C1 | -4.719
94 | COc1ccc(Cl)cc1CC(=O)N1CCN(CC(C)O)CC1 (stereo not given) | 112.2
95 | Cc1nn(C)c(C)c1C(C(=O)O)N1CC=C(c2ccccc2)CC1 (stereo not given) | -20.97
96 | Cc1noc(C)c1CN1C[C@H](OCC(=O)N(C)C)[C@H]2COC[C@H]21.O=C(O)C(F)(F)F | -5.936
97 | CC(C)(C)CC(=O)N1C[C@H]2CCN[C@H]2C1 | 123.1
98 | Cc1nnc([C@@H]2C[C@H]3CN(C4CCC4)C[C@H]3O2)[nH]1.O=C(O)C(F)(F)F | 6.797
99 | O=C(N1CCCO1)[C@]12COC[C@H]1CN(Cc1cccnc1)C2.O=C(O)C(F)(F)F.O=C(O)C(F)(F)F | 2.039
100 | O=C(O)C(F)(F)F.O=C(O)C(F)(F)F.O=C1CO[C@@H]2CN(Cc3cccs3)C[C@H]2N1Cc1ccncc1 | -4.405
